Measurements as given in PubChem BioAssay AID686978 (National Center for Advancing Translational Sciences (NCATS), 2013).
Among all 420,000 compounds or so, about 64,000 (15%) were called active. Another 27% or so got no clear call; they are omitted. The call rests on the fitted dose curve; in most records, active means well fitted inhibition curve with a large enough effect; inconclusive means small, poorly fitted or top-dose-only effect; inactive means flat fitted curve, though single readings scatter. These entries were drawn from the full list. Entries that show only a call come without a potency.

assay: qHTS for Inhibitors of human tyrosyl-DNA phosphodiesterase 1 (TDP1): qHTS in cells in absence of CPT; details: DT40 Tdp1-/- hTDP1 cells, no CPT, ATP luminescence, 48 h; activity change, negative = growth inhibition: at 46.2 µM (top of the series); further: nearly all actives have a fitted effect of over 55% in size
In short: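 Compound effects on proliferation are scored in DT40 Tdp1-/-;hTDP1 cells in the absence of CPT. ATP levels (CellTiter-Glo luminescence) are recorded after a ≥48 hr, 37 °C incubation.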
Potency means the concentration at half of the fitted maximal effect.

Compound | Potency
Cc1cccc2c3c(ccc12)C1=C(C(=O)C3=O)C(C)CO1 (stereo not drawn) | inactive
CCN(CC)CC1(O)CCN(C(=O)c2ccc(Cl)c(Cl)c2)CC1 | inactive
COc1ccccc1-n1cnc2cc(C(=O)NCC3CCCO3)ccc21 (stereo not drawn) | inactive
CC(C)C(=O)Nc1c2c(nn1-c1ccccc1)CSC2 | inactive
C/C(=N/NC(=O)c1ccncc1)c1ccc2c(c1)OCO2 | inactive
CCc1ccccc1NC(=O)c1cc(-c2ccc3c(c2)OCO3)on1 | inactive
Cc1ccc(-c2ccc(CN3C(C)C(=O)N(Cc4cn(CCC5OCCCO5)nn4)CCS3(=O)=O)cc2)cc1 (stereo not drawn) | 23.1 µM (active)
CCOC(=O)c1c(-c2ccccc2)oc2cc(Br)c(O)cc12 | inactive
Cc1c(CN2CCC(n3nccc3NC(=O)CCc3ccccc3)CC2)cnn1C | inactive
O=C(O)c1ccc(S(=O)(=O)c2ccccc2)s1 | inactive
Cn1cccc1/C=N/NC(=O)c1ccc(OC(F)(F)C(F)F)cc1 | inactive
Cc1ccc(NC(=O)CSc2nnc(COc3ccccc3C)o2)cc1 | inactive
CCOC(=O)Cn1c(N)c(C(=O)OC)sc1=S | inactive
O=C1NN(c2ccccc2)C(=O)/C1=C/c1ccc(-c2cccc(C(=O)O)c2)o1 | inactive
O=C(Nc1ccc2c(c1)OCCO2)c1cnccn1 | inactive
O=C(Nc1ccn(Cc2ccc(F)cc2)n1)c1ccncc1 | 11.6 µM (active)
Cc1ccc(S(=O)(=O)N2CCC(C(=O)N3CCCCCCC3)CC2)cc1 | 20.6 µM (active)

Compound | Potency
CC(C)C(c1nnnn1C1CCCCC1)N1CCN(C(=O)c2ccco2)CC1 (stereo not drawn) | inactive
COCCNC(=S)N1CCN(C)CC1 | inactive
CO/N=C/CC(=O)c1ccc(OC)cc1 | inactive
Cc1ccc(OCC(=O)OCc2cc(=O)n3nc(C4CC4)sc3n2)cc1 | inactive
CCOC(=O)c1cc(-c2nnc(-c3cc(OC)c(OC)c(OC)c3)o2)c(C)nc1C | 16.4 µM (active)
C[N+](C)(C)CCOP(=O)([O-])OC[C@H](O)CO | inactive
Cc1ccc(C(=O)N/C(=C\c2cn(S(=O)(=O)N(C)C)c3ccccc23)C(=O)N2CCCC2)cc1 | inactive
CC(C)C(NC(=O)C1CCC(C(C)(C)C)CC1)C(=O)NCCCN1CCCCC1 (stereo not drawn) | inactive
O=C(NNC(=O)C(O)c1ccccc1)NC1CCCCC1 (stereo not drawn) | inactive
CC(=O)Nc1ccc(S(=O)(=O)N2CCn3cccc3C2C)cc1 (stereo not drawn) | inactive
O=C1CN(C(=O)COC(=O)C2CC(=O)N(Cc3ccco3)C2)c2ccccc2N1 (stereo not drawn) | inactive
CC(C)(C)NC(=O)CSc1nc(-c2ccc(F)cc2)cc(C(F)(F)F)n1 | 18.4 µM (active)
COc1cccc(C(c2c(O)cc(C)n(Cc3ccco3)c2=O)N2CCN(c3ccccc3)CC2)c1 (stereo not drawn) | inactive
Cc1cc(=O)c2ccc(NC(=O)c3ccccc3)cc2[nH]1 | inactive
COc1cc(C(=O)N2CCN(S(=O)(=O)c3ccc(C(C)C)cc3)CC2)ccc1OCC(=O)N1CCOCC1 | inactive
Cc1ccc(NC(=O)CSc2sc3c(O)cc(=O)[nH]c3c2C#N)cc1C | inactive
